8 compounds from PubChem BioAssay (Tox21) can be followed below.

Inconclusive results are not listed. Unmarked numbers belong to inactive results. The source made the active and inactive calls. Unless noted, the call rests on the fitted dose curve; in most records, active means well fitted curve in the direction sought with a large enough effect in the repeat runs; inconclusive means weak or mixed curves; inactive means no such curve, though single readings can be large; an effect the other way counts as inactive or inconclusive.

Experiment [1] is described as follows: qHTS assay to identify small molecule agonists of the NFkB signaling pathway (AID 1159509; active means well fitted curve in the direction sought with a large enough effect in the signal ratio in the repeat runs, not every such curve was filed as active; the % refers to the signal ratio; further: series mostly up to about 61 µM; on the % scale 0 is the no-effect control and ±100 the full control effect). A digest of the protocol:
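Pathway activation was measured in ME-180 cells stably expressing beta-lactamase under NF-kB response element control. Substrate cleavage was read as the 460/530 nm emission shift after 5 hr compound incubation.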

Experiment [2] in a line: qHTS assay to identify small molecule agonists of the NFkB signaling pathway - cell viability counter screen (AID 1159515; calls by dose curve; further: series mostly up to about 61 µM; on the % scale 0 is the no-effect control and ±100 the full control effect; nearly all actives have a fitted effect of over 55% in size). A digest of the protocol: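 Cells are seeded (2,000 NFkB-bla ME-180 per well), rested overnight, and dosed with DMSO-dissolved compounds for 5 hr at 37 C. Viability is then read by CellTiter-Glo luminescence after 30 min at room temperature.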
Experiment [3] in a line: qHTS assay to identify small molecule agonists of the endoplasmic reticulum stress response signaling pathway (AID 1159516; active means well fitted activation curve with a large enough effect in the signal ratio in the repeat runs, not every such curve was filed as active; the % refers to the signal ratio; further: on the % scale 0 is the no-effect control and ±100 the full control effect). The essentials: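 Cells are seeded at 1,500 per well and incubated overnight. Compounds in DMSO are added for 5 hr at 37 C, then beta-lactamase FRET substrate for 2 hr at room temperature, and fluorescence at 460 and 530 nm is measured.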
The nature of experiment [4]: qHTS assay to identify small molecule agonists of the endoplasmic reticulum stress response signaling pathway - cell viability counter screen (AID 1159517; calls by dose curve;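 further: HeLa cells carrying an ER stress response element beta-lactamase reporter; series mostly up to about 61 µM; on the % scale 0 is the no-effect control and ±100 the full control effect; nearly all actives have a fitted effect of over 50% in size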). The essentials: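 ESRE-bla HeLa cells (1,500/well) were plated overnight at 37 C and exposed to compounds for 5 hr. After the 2 hr beta-lactamase substrate read, CellTiter-Glo went into the same wells, and luminescence was read after 30 min at room temperature.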

Experiment [5] in a line: qHTS assay to identify small molecule antagonists of the retinoid-related orphan receptor gamma (ROR-gamma) signaling pathway - cell viability counter screen (AID 1159520). Further: on the % scale 0 is the no-effect control and ±100 the full control effect; nearly all actives have a fitted effect of over 50% in size. The essentials:
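Cytotoxicity was read from cellular ATP (CellTiter-Glo luminescence) after 16 hr at 37 C with 1 uM doxycycline induction. The inducer was added 2 hr after compound transfer to Tet-on ROR gamma CHO cells.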

Experiment [6] has as its target Nuclear receptor ROR-gamma (Homo sapiens) (UniProt P51449). The experiment can be described thus: qHTS assay to identify small molecule antagonists of the retinoid-related orphan receptor gamma (ROR-gamma) signaling pathway (AID 1159521; further: top concentration of the series differs between compounds; on the % scale 0 is the no-effect control and ±100 the full control effect; nearly all actives have a fitted effect of over 50% in size). A digest of the protocol: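 Luminescence readout (ONE-Glo, 30 min RT) after 16 h doxycycline induction; loss of signal scored as antagonism. CHO cells with TET-inducible RORγ and RORE-LUC reporter; compounds added 2 h before 1 uM final doxycycline.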

The nature of experiment [7]: qHTS assay to identify small molecule agonists of the AP-1 signaling pathway - cell viability counter screen (AID 1159525; calls by dose curve; further: nearly all actives have a fitted effect of over 55% in size). The essentials:
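Intracellular ATP by Cell Titer Glo luminescence (30 min, RT) in the same ME-180 AP-1-bla wells after the 5 h compound exposure at 37 °C. Normalised to tetra n-octyl ammonium bromide and DMSO controls.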

The nature of experiment [8]: qHTS assay to identify small molecule agonists of the AP-1 signaling pathway (AID 1159526; calls by dose curve; further: on the % scale 0 is the no-effect control and ±100 the full control effect).
The target in experiment [9] is Retinoic acid receptor RXR-alpha (Homo sapiens) (UniProt P19793). As to the kind of experiment: qHTS assay to identify small molecule agonists of the RXR signaling pathway (AID 1159527; calls by dose curve; further: nearly all actives have a fitted effect of over 35% in size; further: potency means the concentration at half of the fitted maximal effect). The essentials:
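Agonist mode; 9-cis retinoic acid positive control. HEK 293T UAS-bla reporter cells, 2% charcoal-stripped FBS, 16 hr compound exposure at 37 C/5% CO2. LiveBLAzer B/G FRET substrate 2 hr RT; ex 405, em 460/530 nm.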

The nature of experiment [10]: qHTS assay to identify small molecule agonists of the RXR signaling pathway - cell viability counter screen (AID 1159529). Further: series mostly up to about 77 µM; on the % scale 0 is the no-effect control and ±100 the full control effect; nearly all actives have a fitted effect of over 50% in size. The essentials: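 Luminescence from CellTiter-Glo (30 min, RT) measured viability in the same wells as the beta-lactamase reporter readout. Cells: GeneBLAzer RXR-alpha HEK 293T, 2% charcoal-stripped FBS. Compound exposure 16 hr, 37 C.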
Experiment [11] is described as follows: qHTS assay to identify small molecule antagonists of the retinoid acid receptor (RAR) signaling pathway - cell viability counter screen (AID 1159551). Further: on the % scale 0 is the no-effect control and ±100 the full control effect; nearly all actives have a fitted effect of over 35% in size. The essentials: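 Cells (C3RL4) are plated, incubated overnight, dosed with compound in DMSO, then given retinol at 1 uM final. After 6 h at 37 C, CellTiter-Glo is added and luminescence read following 30 min at room temperature.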

Experiment [12] in a line: qHTS assay to identify small molecule antagonists of the retinoic acid receptor (RAR) signaling pathway (AID 1159552). The essentials:
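Luminescence from a RARE luciferase reporter in C3RL4 cells served as read-out. Cells received compounds together with 1 uM final retinol and incubated 6 hr at 37 C before detection reagent was added for 30 min at room temperature.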

The nature of experiment [13]: qHTS assay to identify small molecule agonists of the retinoic acid receptor (RAR) signaling pathway (AID 1159553). Further: on the % scale 0 is the no-effect control and ±100 the full control effect. A digest of the protocol: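 Seed C3RL4 reporter cells at 1,000 per well and incubate overnight at 37 C. Add compounds in DMSO, incubate 6 hr. Add luciferase reagent, wait 30 min at room temperature, read luminescence.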
Experiment [14] is described as follows: qHTS assay to identify small molecule agonists of the vitamin D receptor (VDR) signaling pathway - cell viability counter screen (AID 743224). A digest of the protocol:
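Cells: VDR-bla, 2,000/well, settled 4 h. Treatment: compounds in DMSO, 16 h, 37C/5% CO2. Readout: CellTiter-Glo luminescence after 30 min RT.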

Experiment [15] is described as follows: qHTS assay to identify small molecule antagonists of the vitamin D receptor (VDR) signaling pathway - cell viability counter screen (AID 743225). A digest of the protocol: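 Viability counter screen run in the same wells as the beta-lactamase reporter assay: HEK 293T VDR-UAS-bla cells, 16 h compound exposure at 37C with 3 nM (final) 1-alpha,25-dihydroxyvitamin D3. CellTiter-Glo luminescence, 30 min, room temperature.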

Retinoic acid receptor RXR-alpha (Homo sapiens), sequence (P19793 whole entry, looked up): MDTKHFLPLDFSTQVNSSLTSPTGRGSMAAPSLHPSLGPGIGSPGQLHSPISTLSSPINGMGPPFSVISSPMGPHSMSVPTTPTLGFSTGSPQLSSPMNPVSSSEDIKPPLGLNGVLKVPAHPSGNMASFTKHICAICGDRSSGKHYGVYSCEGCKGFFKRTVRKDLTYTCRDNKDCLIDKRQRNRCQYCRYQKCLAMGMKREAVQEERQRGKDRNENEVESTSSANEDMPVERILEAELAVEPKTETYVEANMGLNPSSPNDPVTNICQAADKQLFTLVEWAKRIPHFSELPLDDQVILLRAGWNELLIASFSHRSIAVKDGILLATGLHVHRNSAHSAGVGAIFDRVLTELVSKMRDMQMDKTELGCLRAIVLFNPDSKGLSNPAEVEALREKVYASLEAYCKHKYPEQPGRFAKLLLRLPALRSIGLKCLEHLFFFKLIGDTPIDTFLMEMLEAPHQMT

As to `CCN(CCO)CCO`, the compound was classed as inactive in [1], in experiment [2], in experiment [3] and in [8]. The Potency result in experiment [4], in experiment [5], in experiment [6], in experiment [7], in experiment [9] and in experiment [10] was “inactive” each time. In addition, the Potency entry in experiment [11], in [12] and in experiment [13] was “inactive” each time.
Turning to `Clc1cc2c(cc1Cl)Oc1cc(Cl)c(Cl)cc1O2`, the activity change, negative = cytotoxicity is -0.698% [at 0.275 µM] in experiment [14], -1.54% [at 0.281 µM] in experiment [4], -1.01% [at 0.29 µM] in experiment [10] and 3.92% [at 0.349 µM] in experiment [11]. Also, the viability change, negative = cytotoxic in [15] is 2.97% [at 0.281 µM]; in [7], -6.16% [at 0.29 µM]. Further, the activation in experiment [1] is -0.0516% [at 0.281 µM]; in experiment [3], -5.12% [at 0.281 µM]; in experiment [8] it was 0.434% [at 0.29 µM]; in [9], 5.21% [at 0.29 µM]; in experiment [13] it was -1.63% [at 0.338 µM]. Moreover, the activity, negative = cytotoxic in [2] is -0.991% [at 0.281 µM]. Besides, the activity, negative = cytotoxicity in [5] is 0.49% [at 0.349 µM]. Besides, in experiment [6], the activity change, negative = inhibition is 16.4% [at 0.35 µM]. Further, in experiment [12], the activity, negative = inhibition is -3.48% [at 0.349 µM].
On to `CCN(CC)CCOC(=O)C(O)(c1ccccc1)c1ccccc1`, for which the Potency entry in experiment [14], in experiment [4], in experiment [5], in [6], in experiment [7] and in [9] was “inactive” throughout. For the same compound, the Potency entry in experiment [10], in [11], in experiment [12] and in experiment [13] was “inactive” throughout. Further, the call in experiment [1], in [2], in [3] and in experiment [8] was inactive.
Turning to `CC(C)(C)C(=O)C(Cl)Cl`, the Potency entry in [14], in experiment [4], in experiment [5], in [6], in [7] and in experiment [9] was “inactive” throughout. For the same compound, the Potency entry in [10], in experiment [11], in [12] and in [13] was “inactive” throughout. Moreover, the compound was called inactive in [1], in experiment [2], in experiment [3] and in experiment [8].
Regarding `BrCCc1ccccc1`, the Potency result in experiment [14], in [4], in experiment [5], in experiment [6], in experiment [7] and in experiment [9] was “inactive” in each case. The Potency entry in experiment [10], in experiment [11], in experiment [12] and in [13] was “inactive” in each case. The outcome in experiment [1], in [2], in experiment [3] and in experiment [8] was inactive.
On to `CC(C)(C)C(=O)Cl`, for which the Potency result in experiment [14], in experiment [4], in experiment [5], in [6], in [7] and in [9] was “inactive” each time. The Potency result in experiment [10], in experiment [11], in [12] and in experiment [13] was “inactive” each time. For the same compound, the outcome in [1], in experiment [2], in experiment [3] and in experiment [8] was inactive.
For `CC(C)c1ccc(O)cc1`, the Potency entry in experiment [14], in experiment [4], in experiment [5], in [6], in [7] and in [9] was “inactive” in each case. Further, the Potency result in [10], in experiment [11], in experiment [12] and in experiment [13] was “inactive” in each case. Also, the outcome in experiment [1], in experiment [2], in experiment [3] and in [8] was inactive.
Regarding `N#CN=C1SCCN1Cc1ccc(Cl)nc1`, the Potency result in experiment [14], in experiment [4], in experiment [5], in experiment [6], in [7] and in experiment [10] was “inactive” each time. Also, the Potency entry in [11], in [12] and in experiment [13] was “inactive” each time. The compound was called inactive in experiment [1], in [2], in experiment [3] and in experiment [8]. Moreover, in experiment [9], the Potency was 38.9 µM (active).
